Screening results (PubChem)
This is a sample that favours compounds with a hit; in the whole collection about 4% have one here.
D1 PAM: Potentiators of Human D1 Dopamine Receptor: qHTS; D(1A) dopamine receptor (Homo sapiens), P21728; HEK293 TREx D1 cells, calcium flux, dopamine EC20 potentiation; potentiation, % at 10 µM; 360,000 compounds, 0.036% hits; AID 504651, 2011; in the data active means potentiation above about 30%; further: 0% is about no effect
TRHR enhancer: qHTS for Small Molecule Agonists and Allosteric Enhancers of Human TRH Receptor: Primary Screen for Enhancers; Thyrotropin-releasing hormone receptor (Homo sapiens), P34981; TRHR cells, fluo-8 calcium fluorescence, EC20 TRH enhancement; enhancement, % at 2 µM; 360,000 compounds, 0.66% hits; AID 493056, 2011; in the data active means enhancement above about 30%; further: 0% is about no effect
Target sequence (P34981 whole entry, looked up): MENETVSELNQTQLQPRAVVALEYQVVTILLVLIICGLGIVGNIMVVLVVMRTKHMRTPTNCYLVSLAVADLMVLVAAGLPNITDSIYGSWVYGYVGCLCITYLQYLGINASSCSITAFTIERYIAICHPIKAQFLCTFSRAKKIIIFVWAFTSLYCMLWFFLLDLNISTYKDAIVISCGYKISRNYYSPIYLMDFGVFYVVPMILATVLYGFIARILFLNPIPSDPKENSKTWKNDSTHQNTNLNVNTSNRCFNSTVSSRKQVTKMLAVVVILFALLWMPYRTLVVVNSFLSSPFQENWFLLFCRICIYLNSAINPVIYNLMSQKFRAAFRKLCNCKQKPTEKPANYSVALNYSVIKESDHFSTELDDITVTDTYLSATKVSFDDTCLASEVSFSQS
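TRHR-expressing cells loaded with fluo-8 calcium dye were read kinetically (ex 480/em 530) during compound addition, then stimulated with an EC20 of TRH (10 nM final). Enhancement of the Gq-mediated intracellular calcium response was scored.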
TRHR ag: qHTS for Small Molecule Agonists and Allosteric Enhancers of Human TRH Receptor: Primary Screen for Agonists; Thyrotropin-releasing hormone receptor (Homo sapiens), P34981; TRHR cells, calcium flux fluo-8, FDSS agonist mode; activation, % at 2 µM; 360,000 compounds, 0.18% hits; further: 0% is about no effect
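In this calcium-flux screen, cells bearing human TRHR are dye-loaded with fluo-8, baselined for 10 cycles, then exposed to library compounds; positive kinetic calcium responses during the agonist phase mark hits, with TRH as control.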
D1 antag: Antagonist of Human D 1 Dopamine Receptor: qHTS | HEK293 TREx D1 cells, calcium flux, dopamine EC80; hits give low values | AID 504652, 2011 | 360,000 compounds, 3.2% hits | activity change, negative = inhibition, % at 10 µM; in the data active means activity change below about -30%; further: on the % scale 0 is the no-effect control and ±100 the full control effect
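Compound effects on dopamine-evoked calcium signalling were measured in tetracycline-induced HEK293 Trex D1 cells. Dopamine at EC80 followed a 180 s compound pre-read, and fluorescence was tracked kinetically for 180 s more.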
GRP78 ERSR act: qHTS for Inducers of the Endoplasmic Reticulum Stress Response (ERSR) in Human Glioma: qHTS; U87-MG GRP78 promoter luciferase reporter, 16 h; Potency, µM, for inactives: top-dose activation, hits mostly activators; 420,000 compounds, 0.02% hits; AID 602332, 2012; active means well fitted activation curve with a large enough effect; inconclusive means small, poorly fitted or top-dose-only effect; inactive means no such curve, though single readings can be large or run the other way; further: potency means the concentration at half of the fitted maximal effect; series mostly up to about 76 µM; % of control where 0% means no effect; nearly all actives have a fitted effect of over 35% in size
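Stably transfected U87-MG human glioma cells carrying a GRP78-based luminescent sensor were seeded at 1000 cells/well, pin-dosed with compounds and incubated 16 h. Luciferase reagent was then added, and end-point luminescence was read after 10 min at room temperature.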
D1 agonist: Allosteric Agonists of the Human D1 Dopamine Receptor: qHTS; 360,000 compounds, 1% hits; activation, % at 2 µM; D(1A) dopamine receptor (Homo sapiens), P21728; HEK293 T-REx D1 cells, calcium flux, agonist mode; further: 0% is about no effect
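Agonism was scored from calcium flux recorded over 180 s (1 read/s) after pintool compound addition, following a 10-cycle baseline. Cells were inducible force-coupled HEK293 TREx D1, plated overnight at 30 C and loaded with no-wash calcium dye.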
An asterisk follows results filed as active; ? = inconclusive; · = no result shown; ! = not confirmed by another sample. Unless noted, no stated cut-off is given here; in the data, active means activation above about 30%; inactive means the rest.

SMILES	D1 PAM	TRHR enhancer	TRHR ag	D1 antag	GRP78 ERSR act	D1 agonist
O=[N+]([O-])c1ccc(Cl)c(-c2ccc(/C=N/c3c(-c4ccco4)nc4ccccn34)o2)c1	·	·	·	·	-4.1%	·
CSc1nc2ccc3nc(NC(=O)c4ccccc4)sc3c2s1	-0.1	37.3*	0.4	-3.4	1.4%	-0.7
O=C(CSc1nc(O)c(C2CCCCC2)c(=O)[nH]1)Nc1ccc(Cl)cc1	-2.2	2.5	-0.3	4.8	-1.1%	1.2
COc1ccc(Cl)cc1NC(=O)NC1CCCCC1	8.8	31.5*	-0.7	-5.7	3.6%	1.2
COc1ccc(Cn2ccnc2SCC(=O)Nc2cccc(NC(C)=O)c2)cc1	-1.6	-3.6	0.0	-12.4	-2.2%	4.4
Cc1ccccc1OCC(=O)Nc1nnc(C2CCCCC2)s1	0.2	2.0	-1.1	10.7	4.7%	2.9
COc1ccc(C2=N[C@H](c3ccccc3)CO2)cc1	·	·	·	·	-9.0%	·
O=C(Nc1cccc([N+](=O)[O-])c1)C1CCN(C(=O)Cc2ccccc2)CC1	-2.5	-6.0	0.6	-30.3*	-5.1%	6.8
O=C(c1cc(-c2cccs2)on1)N1CCN(c2ccccc2)CC1	-9.6	-6.5	0.2	-38.4*	2.5%	4.9
O=S(=O)(Nc1ccc2c(c1)OCO2)c1cccc(Br)c1	-1.2	0.4	-0.6	-34.1*	-5.0%	-0.1
COc1cccc(NC(=O)CSc2nc(=O)n(Cc3ccncc3)c3c2CCCC3)c1	37.0*	-1.8	-0.2	-0.2	-4.8%	2.4
O=S(=O)(c1c(F)cccc1F)N1CCN(S(=O)(=O)c2c(F)cccc2F)CC1	0.3	2.7	0.0	-30.5*	·	0.9
CCc1c(C2(O)CCCCC2)[nH]c2cc(C(F)(F)F)ccc12	-0.2	22.0	1.3	12.0	-6.0%	31.6*
C=C1C[C@@]23CCC4[C@@](C)(CCC[C@@]4(C)C(=O)OC)C2CC[C@]1(OC(C)=O)C3 (some centres not stated)	6.1	0.9	-0.1	·	-2.9%	0.6
COc1ccc(CCCNC(=O)C2CCC(=O)N(Cc3ccc(Cl)cc3)C2)cc1 (configuration not stated)	-3.6	-8.5	-0.2	-5.8	-1.5%	5.0
CCc1ccc(N2C(=O)CN(Cc3ccc(OC)c(OC)c3)C2=S)cc1	0.3	4.3	0.2	-82.9*	-1.5%	1.6
CCC(C)[C@H](NC(=O)N1CC(=O)Nc2ccccc21)C(=O)N[C@@H](Cc1c[nH]c2ccccc12)C(=O)O (some centres not stated)	3.4	2.5	0.4	7.5	-1.5%	2.3
O=C(NCCNc1ccc([N+](=O)[O-])cc1C(F)(F)F)c1cccc(F)c1	-3.0	-1.0	-0.9	-9.9	-5.5%	3.2
O=C1CCC(C(=O)NCc2ccc3c(c2)OCO3)N1 (configuration not stated)	6.3	0.3	1.5	-2.2	-3.7%	3.3
COc1cccc(C(=O)Nc2cc(C(=O)NCc3ccc(C)cc3)ccc2N2CCC3(CC2)CC(c2ccccc2)=NO3)c1	15.0	-1.9	0.6	-13.8	-4.3%	6.7
O=C(O)c1ccc(N=NNc2cccc([N+](=O)[O-])c2)cc1	-0.7	2.0	0.0	11.7	-6.9%	1.1
COc1ccccc1N1CCN(CCCNC(=O)c2nnc(Cc3c(F)cccc3Cl)o2)CC1	-4.8	-2.0	-0.1	-36.5*	1.0%	8.7
c1ccc(Cc2nnc3sc(Nc4ccccc4)nn23)cc1	-13.1	-3.0	0.2	-44.6*	-2.7%	6.0
O=C(/C=C/c1ccc(F)cc1)NC(=S)N1CCN(Cc2ccccc2)CC1	2.8	-3.1	-0.1	7.3	-1.0%	-1.5
O=C(O)c1cc(Cl)c(Cl)cc1C(=O)Nc1cccnc1	8.9	12.2	-0.3	4.6	·	6.8
SMILES	D1 PAM	TRHR enhancer	TRHR ag	D1 antag	GRP78 ERSR act	D1 agonist
O=C(O)CC(NC(=O)COc1ccccc1)c1cccc([N+](=O)[O-])c1 (configuration not stated)	-0.1	2.3	0.6	20.7	0.0%	4.2
COCCN(CCOC)Cc1c(O)ccc2c1O/C(=C\c1ccc(C)o1)C2=O	0.7	-0.9	3.1	-2.3	-1.6%	8.7
Fc1cccc(NC(=S)N2CCc3ccccc32)c1	-1.7	0.8	-0.9	-9.7	?	4.8
CCn1cc(C(=O)NC2CCCc3c2cnn3-c2cccc(C)c2C)cn1 (configuration not stated)	-7.0	-4.3	-1.2	-20.6	·	40.4*
CC(C)NC(=O)Nc1cccc(Cl)c1	3.4	2.8	-0.8	-40.2*	8.7%	1.8
CCC(=O)OCc1c(C(F)(F)F)nn(C)c1Sc1ccc(F)cc1	2.5	-0.3	0.8	-0.2	-3.7%	9.1
S=C(NCc1ccccc1)Nc1ccncc1	-17.4	0.7	0.5	-55.9*	-7.1%	7.7
COc1cc(OC)c(OC)cc1CN1CCCC(C(=O)c2sccc2C)C1 (configuration not stated)	-10.7	2.5	-0.8	-37.8*	-4.5%	8.8
COc1ccc(S(=O)(=O)c2c(Nc3ccc(F)cc3)sc(C(=O)c3ccc4c(c3)OCO4)c2N)cc1	-2.2	12.1	2.3	22.7	-4.2%	43.1*
COc1ccc(CNC(=O)c2nc(S(=O)(=O)Cc3ccccc3)ncc2Cl)cc1	-5.6	-8.1	-1.2	-36.6*!	-14.9%	5.5
CC(=O)N1c2ccc(S(=O)(=O)NCCC(=O)N3CCC(C)CC3)cc2CC1C (configuration not stated)	-5.7	32.3*	-0.1	11.1	-4.3%	2.8
COC(=O)c1ccccc1NC1c2ccccc2C(=O)N1c1cccnc1 (configuration not stated)	0.1	4.7	-0.3	21.3	-3.1%	4.0
Cc1ccc(S(=O)(=O)N2CCC(NC(=O)c3cccc(C)c3)CC2)cc1	0.8	-1.9	-0.8	-0.1	-3.8%	1.3
N#Cc1ccccc1NC(=O)CSc1ncn[nH]1	-2.6	-2.0	-1.1	-34.9*	1.4%	0.9
O=C(N/N=C/c1c[nH]c2ccccc12)c1ccccc1	-1.3	-4.4	-0.4	-16.5	-0.8%	4.4
O=C(c1ccc(F)cc1)N1CCN(C2CCC(c3ccccc3)CC2)CC1 (configuration not stated)	1.4	10.9	-0.5	-40.9*	-2.1%	2.7
O=C(Nc1ccc(C(=O)NCCCN2CCN(c3ccc(F)cc3)CC2)cc1)C1=CSCCO1	-16.9	-2.7	10.0	-78.5*	-2.7%	62.5*
